Experimental findings from ChEMBL document CHEMBL1157539, “Thousands of chemical starting points for antimalarial lead identification” (Nature, 2010) are described below.

Common to all, as to type: functional
Assay [1] relates to Plasmodium falciparum. Kind of assay: GSK_TCMDC: Inhibition of Plasmodium falciparum 3D7 in whole red blood cells, using parasite LDH activity as an index of growth. Test compounds present at 2uM.
For assay [2], the system named is Plasmodium falciparum. The experiment in a line: GSK_TCMDC: Inhibition of Plasmodium falciparum Dd2 in whole red blood cells, using parasite LDH activity as an index of growth. Test compounds present at 2uM.
Another assay concerns HepG2. The experiment in a line: GSK_TCMDC: Percent inhibition of human HepG2 cell line. Test compounds present at 10uM.

As for `O=C(NCc1cccc2ccccc12)C1CCCN(C(=O)c2ccc(O)c(-c3ccc(Cl)c(Cl)c3)c2)C1` (centres undefined), the Inhibition (commonly the relative decrease from the control value, in per cent) is listed as 92% with Plasmodium falciparum [1], 23% with Plasmodium falciparum [2] and 1% with HepG2.
The matching figures for `CCOc1cc(C(=O)NCCN(CC)c2cccc(C)c2)ccc1-c1nc2cc(Cl)ccc2[nH]1`: 100%, 80% and 0%.
For `CC(C)(C)c1ccc(NC(=O)c2ccc(CN3CCCN(Cc4ccsc4)CC3)cc2)cc1.O=C(O)C(F)(F)F`, the Inhibition in the assay on Plasmodium falciparum [1] turned out to be 96%; in the assay on Plasmodium falciparum [2], 0%; with HepG2, 50%.
The matching figures for `Fc1ccc(OC2CN(c3nccc(NCc4ccccc4Cl)n3)C2)cc1`: 98%, 99% and 0%.
For `COc1ccc(CCN(C)CCCCc2ccc(NC(=O)c3cccc4c(=O)c5cc(F)ccc5sc34)cc2)cc1OC` the same measures were 96%, 49% and 98%.
The matching figures for `Cc1cccc2nc(-c3ccc(-c4cccc(NC(=O)Nc5cccc(C#N)c5)c4)cc3)[nH]c12`: 100%, 86% and 25%.
For `O=C(O)C(F)(F)F.O=c1[nH]ccc2nc(N[C@@H]3CCNC3)nc(Nc3ccc4c(c3)S(=O)(=O)CC4)c12`, the Inhibition in the assay on Plasmodium falciparum [1] amounted to 100%; in the assay on Plasmodium falciparum [2], 99%; in the assay with HepG2 it was 0%.
The matching figures for `O=C(Nc1ccccc1)N(Cc1ccc(-c2ccc(CNC3CCCC3)cc2)cc1)C1CCN(Cc2ccccc2)CC1.O=C(O)C(F)(F)F`: 100%, 61% and 34%.
For `Cc1cc(Nc2ccccc2)nc(Nc2ccccc2)n1` the same measures were 96%, 74% and 0%.
For `CCCCCc1cc(OC(=O)CCCN(CC)CC)c2c(c1)OC(C)(C)C=C2C1=CCN(Cc2ccc3ccccc3c2)CC1` the same measures were 100%, 92% and 94%.
Turning to `O=C(O)C(=O)O.c1ccc(C2CCC(N3CCC(N4CCCC4)CC3)CC2)cc1` (centres undefined), the figures for the Inhibition with Plasmodium falciparum [1], in the assay on Plasmodium falciparum [2] and in the assay on HepG2 were 100%, 46% and 9%, respectively.
`CCCCCC(C)C(C)c1cc(O)c2c(c1)OC(C)(C)C=C2c1cc[n+]([O-])cc1` (centres undefined): the Inhibition with Plasmodium falciparum [1] is 91%; in the assay with Plasmodium falciparum [2], 2%; in the assay with HepG2 it was 11%.
For `C[C@H](CNc1ccnc(Nc2ccc3[nH]c(=O)[nH]c3c2)n1)c1ccccc1.O=CO` the same measures were 100%, 0% and 61%.
For `Cc1cc(NCCc2ccccc2)nc(NC(=N)Nc2cccc([N+](=O)[O-])c2)n1` the same measures were 100%, 100% and 21%.
The matching figures for `Cc1cc(O)c(-c2cccc(Oc3ccc(Cl)cc3)c2)c(C)n1`: 96%, 95% and 0%.
As to `O=C(NCCCN1CCN(c2cccc(Cl)c2)CC1)c1ccc(-c2nc3cc(Cl)c(Cl)cc3[nH]2)cc1`, the Inhibition with Plasmodium falciparum [1] came out at 98%; in the assay on Plasmodium falciparum [2], 95%; with HepG2, 3%.
As to `CS(=O)(=O)c1ccc2[nH]c(-c3cc(-c4cccc(F)c4)cnc3N)nc2c1.O=C(O)C(F)(F)F`, the Inhibition in the assay with Plasmodium falciparum [1] worked out at 100%; in the assay with Plasmodium falciparum [2], 71%; in the assay with HepG2 it was 33%.
The matching figures for `O=C(NCCCN1CCOCC1)c1csc(Nc2ccc(Cl)c(Cl)c2)n1`: 92%, 23% and 5%.
